Test results published in PubChem BioAssay AID1159580 (chemical genetic matrix, 2015).
Values joined by “and” are separate entries in the source; they are usually repeats but may differ in a detail not shown here. Identical values can stand only once. In all, about 5,500 compounds went through this assay and about 2,000 (36%) were called active. About 18% were inconclusive and are not listed. Rule as the data show it: active = normalized growth mostly below about 0.91 (no sharp cut-off); inconclusive = no clear call, values can overlap the other calls; inactive = mostly above about 0.92. The list shows a part of the results.

Assay: chemical genetic growth profiling, strain panel (AID 1159580);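 also: tested at 20 µM; growth read once vehicle control cultures reached saturation at 30 °C; 1 = growth at the plate median or of vehicle wells; lower values mean less growth of the strain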
Details: S. cerevisiae deletion strains, growth OD

Measured: normalized growth

COc1cc2c(cc1OC)[C@@H]1C(=O)c3ccc(OC)c(CC=C(C)C)c3O[C@@H]1CO2
inactive: locus YAL013W, strain DEP1, active compounds read low 1.03 | locus YAL021C, strain ccr4, active compounds read low 1.06 | locus YAL026C, strain drs2, active compounds read low 1.04 | locus YAL030W, strain snc1, active compounds read low 1.02 | locus YBL061C, strain skt5, active compounds read low 1.02 | locus YBR009C, strain hhf1, active compounds read low 1.01 | locus YBR021W, strain FUR4, active compounds read low 1.03 | locus YBR023C, strain chs3, active compounds read low 1.02 | locus YBR171W, strain sec66, active compounds read low 1.05 | locus YBR229C, strain ROT2, active compounds read low 1.02 | locus YBR231C, strain swc5, active compounds read low 1.05 | locus YBR279W, strain paf1, active compounds read low 1.01 | locus YCL011C, strain gbp2, active compounds read low 1.02 | locus YCL016C, strain dcc1, active compounds read low 1.02 | locus YCL029C, strain bik1, active compounds read low 1.02 | locus YCL061C, strain MRC1, active compounds read low 0.987 | locus YCL069W, strain vba3, active compounds read low 1.03 | locus YCR088W, strain abp1, active compounds read low 1.02 | locus YDL005C, strain med2, active compounds read low 1.02 | locus YDL035C, strain GPR1, active compounds read low 1.06 | locus YDL040C, strain nat1, active compounds read low 1.02 | locus YDL074C, strain BRE1, active compounds read low 1.05 | locus YDL101C, strain DUN1, active compounds read low 1.01 | locus YDL185W, strain tfp1, active compounds read low 1.02 | locus YDL192W, strain arf1, active compounds read low 1.04 | locus YDR001C, strain nth1, active compounds read low 1.02 | locus YDR069C, strain doa4, active compounds read low 1.03 | locus YDR101C, strain arx1, active compounds read low 1.03 | locus YDR137W, strain rgp1, active compounds read low 0.892 | locus YDR159W, strain sac3, active compounds read low 1.02 | locus YDR162C, strain NBP2, active compounds read low 1.01 | locus YDR195W, strain ref2 1.06 | locus YDR297W, strain sur2, active compounds read low 1.02 | locus YDR318W, strain mcm21, active compounds read low 1.01 | locus YDR334W, strain swr1, active compounds read low 1.02 | locus YDR335W, strain msn5, active compounds read low 1.03 | locus YDR388W, active compounds read low 1.02 | locus YDR392W, strain spt3, active compounds read low 0.813 | locus YDR502C, strain sam2, active compounds read low 1.01 | locus YEL003W, strain gim4, active compounds read low 1.03 | locus YEL037C, strain rad23, active compounds read low 1.01 | locus YEL061C, strain CIN8 (second series), active compounds read low 1.03 | locus YEL061C, strain CIN8, active compounds read low 1.04 | locus YER015W, strain faa2, active compounds read low 1.04 | locus YER016W, strain bim1, active compounds read low 1.03 | locus YER110C, active compounds read low 1 | locus YER111C, strain swi4, active compounds read low 1.02 | locus YER155C, strain BEM2 (second series), active compounds read low 1.03 | locus YER155C, strain BEM2, active compounds read low 0.993 | locus YER167W, strain BCK2, active compounds read low 1.01 | locus YFR010W, strain ubp6, active compounds read low 1.03 | locus YGL078C, strain dbp3, active compounds read low 1.01 | locus YGL086W, strain mad1, active compounds read low 0.999 | locus YGL167C, strain pmr1, active compounds read low 1.03 | locus YGL173C, strain kem1, active compounds read low 1.04 | locus YGL227W, strain vid30, active compounds read low 1.03 | locus YGL240W, strain doc1, active compounds read low 1.03 | locus YGL248W, strain PDE1, active compounds read low 1.02 | locus YGL253W, strain hxk2, active compounds read low 1.04 | locus YGR078C, strain PAC10, active compounds read low 1.05 | locus YGR135W, strain pre9, active compounds read low 1.02 | locus YGR252W, strain gcn5, active compounds read low 0.994 | locus YHR013C, strain ard1, active compounds read low 1.14 | locus YHR027C, strain rpn1, active compounds read low 1.03 | locus YHR030C, strain SLT2, active compounds read low 1.02 and 1.03 | locus YHR079C, strain IRE1 (second series), active compounds read low 0.997 | locus YHR079C, strain IRE1, active compounds read low 1.02 | locus YHR094C, strain hxt1, active compounds read low 1.01 | locus YHR129C, strain ARP1, active compounds read low 1.04 | locus YHR142W, strain chs7, active compounds read low 1.01 | locus YHR200W, strain rpn10, active compounds read low 1.01 | locus YIL066C, strain RNR3, active compounds read low 1.01 | locus YIL073C, strain SPO22, active compounds read low 1.1 | locus YIL125W, strain kgd1, active compounds read low 0.995 | locus YIR030C, strain dcg1, active compounds read low 0.998 | locus YJL092W, strain hpr5, active compounds read low 1.03 | locus YJL095W, strain BCK1 (second series), active compounds read low 1.02 | locus YJL095W, strain BCK1, active compounds read low 1.04 and 1.05 | locus YJL115W, strain asf1, active compounds read low 1.03 | locus YJL129C, strain trk1, active compounds read low 0.953 | locus YJL134W, strain LCB3, active compounds read low 1.02 | locus YJL154C, strain vps35, active compounds read low 1.03 | locus YJL164C, strain tpk1, active compounds read low 1 | locus YJL166W, strain qcr8, active compounds read low 1.03 | locus YJL168C, strain set2, active compounds read low 1 | locus YJL187C, strain SWE1 (second series), active compounds read low 1 | locus YJL187C, strain SWE1, active compounds read low 1.04 | locus YJR066W, strain TOR1, active compounds read low 0.982 | locus YKL009W, strain mrt4, active compounds read low 1.04 | locus YKL068W, active compounds read low 0.999 | locus YKL085W, strain MDH1 (second series), active compounds read low 0.999 | locus YKL085W, strain MDH1, active compounds read low 0.999 | locus YKL160W, strain elf1, active compounds read low 1.02 | locus YKL190W, strain CNB1, active compounds read low 1.04 | locus YKR001C, strain vps1, active compounds read low 0.934 | locus YKR026C, strain gcn3, active compounds read low 1 | locus YKR091W, strain srl3, active compounds read low 1.02 | locus YLL001W, strain dnm1, active compounds read low 1.03 | locus YLL026W, active compounds read low 1.03 | locus YLL041C, strain sdh2, active compounds read low 1.02 | locus YLR027C, strain aat2, active compounds read low 1.02 | locus YLR039C, strain RIC1, active compounds read low 0.846 | locus YLR058C, strain SHM2, active compounds read low 1 | locus YLR102C, strain apc9, active compounds read low 1.01 | locus YLR113W, strain HOG1, active compounds read low 0.988 | locus YLR221C, strain rsa3, active compounds read low 1.01 | locus YLR258W, strain gsy2, active compounds read low 1.03 | locus YLR262C, strain YPT6 (second series), active compounds read low 0.91 | locus YLR268W, strain sec22, active compounds read low 1.05 | locus YLR320W, strain mms22, active compounds read low 1.02 | locus YLR330W, strain CHS5, active compounds read low 1.01 | locus YLR342W, strain FKS1, active compounds read low 1.02 | locus YLR357W, strain rsc2, active compounds read low 1.02 | locus YLR370C, strain arc18, active compounds read low 1.02 | locus YLR371W, strain rom2, active compounds read low 1.04 | locus YLR384C, strain iki3, active compounds read low 1.02 | locus YLR418C, strain cdc73, active compounds read low 1.01 | locus YML016C, strain PPZ1, active compounds read low 1.01 | locus YML032C, strain rad52, active compounds read low 1 | locus YML120C, strain ndi1, active compounds read low 1.01 | locus YML124C, strain tub3, active compounds read low 1.01 | locus YMR058W, strain fet3, active compounds read low 1.03 | locus YMR078C, strain ctf18, active compounds read low 1.01 | locus YMR125W, strain sto1, active compounds read low 1.03 | locus YMR129W, active compounds read low 1.02 | locus YMR205C, strain PFK2, active compounds read low 0.993 | locus YMR223W, strain ubp8, active compounds read low 1.02 | locus YMR231W, strain pep5, active compounds read low 1.02 | locus YMR263W, strain SAP30, active compounds read low 1.03 | locus YMR307W, strain GAS1, active compounds read low 1.08 | locus YNL067W, strain RPL9B, active compounds read low 1.04 | locus YNL071W, strain lat1, active compounds read low 1.01 | locus YNL153C, strain GIM3, active compounds read low 1.04 | locus YNL183C, strain NPR1, active compounds read low 0.974 | locus YNL209W, strain ssb2, active compounds read low 1.03 | locus YNL233W, strain BNI4, active compounds read low 0.984 | locus YNL248C, strain rpa49, active compounds read low 1.05 | locus YNL250W, strain rad50, active compounds read low 0.961 | locus YNL271C, strain bni1, active compounds read low 1.01 | locus YNL298W, strain CLA4, active compounds read low 1.01 | locus YNL307C, strain MCK1, active compounds read low 0.999 | locus YNL322C, strain KRE1 (second series), active compounds read low 1.01 | locus YNL322C, strain KRE1, active compounds read low 1.02 | locus YNR049C, strain mso1, active compounds read low 1.04 | locus YNR052C, strain pop2, active compounds read low 1.03 | locus YOL012C, strain htz1 1.26 | locus YOL147C, strain pex11, active compounds read low 1 | locus YOR001W, strain rrp6, active compounds read low 1.04 | locus YOR061W, strain CKA2, active compounds read low 1.02 | locus YOR069W, strain VPS5, active compounds read low 1.01 | locus YOR070C, strain gyp1, active compounds read low 1.02 | locus YOR080W, strain dia2, active compounds read low 1.04 | locus YOR083W, strain WHI5, active compounds read low 1.02 | locus YOR106W, strain vam3, active compounds read low 1.05 | locus YOR136W, strain idh2, active compounds read low 1.03 | locus YOR144C, strain elg1, active compounds read low 1.01 | locus YOR184W, strain ser1, active compounds read low 1.05 | locus YOR231W, strain MKK1, active compounds read low 1.04 | locus YOR265W, strain rbl2, active compounds read low 1.02 | locus YOR270C, strain vph1, active compounds read low 1.06 | locus YOR290C, strain snf2, active compounds read low 1 | locus YOR316C, strain cot1, active compounds read low 0.992 | locus YPL051W, strain arl3, active compounds read low 1.01 | locus YPL078C, strain atp4, active compounds read low 1.03 | locus YPL106C, strain sse1, active compounds read low 1.1 | locus YPL240C, strain hsp82, active compounds read low 1.02 | locus YPL256C, strain CLN2, active compounds read low 1.03 | locus YPR119W, strain clb2, active compounds read low 1.01 | locus YPR141C, strain kar3, active compounds read low 1 | locus YPR163C, strain tif3, active compounds read low 0.997 | locus YPR167C, strain met16, active compounds read low 1.01 | strain wtn01, active compounds read low 1.01
